This note sets out measurements from PubChem BioAssay (Tox21).

A short description of test [1]: qHTS assay to identify small molecule agonists of the TGF-beta/Smad signaling pathway - cell viability counter screen (AID 1346829). Also: top concentration of the series differs between compounds; nearly all actives have a fitted effect of over 45% in size. In short, it runs like this:
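Tox21 qHTS format: SBE-bla HEK 293T cells treated with DMSO-dissolved compounds for 5 hr; CellTiter-Glo luminescence after 30 min at room temperature.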
(qHTS replaces the single test concentration by a dilution series.)

Test [2] can be described thus: qHTS assay to identify small molecule agonists of the TGF-beta/Smad signaling pathway (AID 1346859; active = well fitted activation curve with a large enough effect in the signal ratio in the repeat runs, not every such curve was filed as active; the % refers to the signal ratio; also: series mostly up to about 77 µM). In a few lines: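 Dual-wavelength fluorescence (460/530 nm emission) quantified beta-lactamase expression under the Smad binding element in HEK 293T cells following 5 hr compound treatment at 37 C.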
Test [3] deals with Thyrotropin-releasing hormone receptor (Homo sapiens) (UniProt P34981). Put plainly: qHTS assay to identify small molecule antagonists of the thyrotropin-releasing hormone receptor (TRHR) signaling pathway (AID 1346877; active = well fitted inhibition curve with a large enough effect in the repeat runs, not every such curve was filed as active; also: series mostly up to about 51 µM). In a few lines: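 Cells (TRHR-HEK293) are plated and kept 18 h at 37 °C/5% CO2. A calcium-sensitive dye is added for 2 h, compound follows for 5 min at room temperature, and TRH is then given at 1 nM final.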

Test [4] shares this target. Put plainly: qHTS assay to identify small molecule agonists of the thyrotropin-releasing hormone receptor (TRHR) signaling pathway (AID 1346891; calls by dose curve;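 also: HEK293 cells expressing TRHR with calcium dye readout; series mostly up to about 58 µM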). In a few lines: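 Kinetic fluorescence (3 min, 1 s intervals) reported intracellular calcium after compound transfer onto TRHR-Hek293 cells pre-loaded with dye for 2 h at 37 °C.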
Test [5] is described as follows: Human pregnane X receptor (PXR) small molecule agonists, qHTS cell viability counter screen (AID 1346977). Also: nearly all actives have a fitted effect of over 50% in size. In short, it runs like this: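 HepG2 cells stably carrying the PXR-Luc reporter are cultured with 5% charcoal-stripped FBS and treated with compounds for 24hr. CellTiter-Fluor is added at 23hr and fluorescence is read after 1hr.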
Test [6] in a line: Caspase-3/7 induction in HepG2 cells by small molecules, qHTS assay (AID 1346978). Also: nearly all actives have a fitted effect of over 15% in size. In short, it runs like this: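 Wild-type HepG2 cells, 2,000/well, settled 5 hr at 37 C and 5% CO2, then compound-treated for 17 hr; caspase-3/7 activity read by luminescent Caspase-Glo 3/7 after 30 min at room temperature.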
Test [7] in a line: Caspase-3/7 induction in CHO-K1 cells by small molecules, qHTS assay (AID 1346980). Also: nearly all actives have a fitted effect of over 15% in size. In short, it runs like this:
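Wild-type CHO-K1 cells exposed to compounds for 17hr at 37 C, 5% CO2. Caspase-3/7 activity then measured by Caspase-Glo 3/7 luminescence after 30min at room temperature.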

A short description of test [8]: Caspase-3/7 induction in HepG2 cells by small molecules, qHTS cell viability counter screen (AID 1346981). Also: series mostly up to about 92 µM; nearly all actives have a fitted effect of over 30% in size. In a few lines:
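Steps: seed 2,000 HepG2 cells per well; incubate 5 hr at 37 C; pin-add compounds in DMSO; incubate 16 hr; add CellTiter-Fluor; after 1 hr at 37 C and 5% CO2, read fluorescence.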

Test [9] addresses Nuclear receptor subfamily 1 group I member 2 (Homo sapiens) (UniProt O75469). Put plainly: Human pregnane X receptor (PXR) small molecule agonists, qHTS assay (AID 1346982). Also: nearly all actives have a fitted effect of over 35% in size. In short, it runs like this:
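Agonist mode qHTS: PXR-Luc HepG2 cells plated 5 hr before DMSO-dissolved compounds were pinned in, cultured 24 hr at 37 C, 5% CO2; ONE-Glo luminescence readout.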

Test [10] addresses Cytochrome P450 2C9 (Homo sapiens) (UniProt P11712). Put plainly: Cytochrome P450 Family 2 Subfamily C Member 9 (CYP2C9) small molecule antagonists: luciferase reporter qHTS assay (AID 1671198). Also: nearly all actives have a fitted effect of over 50% in size. Also: potency is read from the fitted curve at half-maximal effect. In short, it runs like this: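 P450-Glo proluciferin substrate with CYP2C9 enzyme; 10 min RT preincubation, then NADPH regeneration 1 h at 37C; luciferin detection reagent 20 min RT, luminescence in relative luminescence units.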
For orientation: In a reporter assay the amount or activity of a reporter protein is the signal.

For test [11], the target named is Cytochrome P450 1A2 (Homo sapiens) (UniProt P05177). Put plainly: Cytochrome P450 Family 1 Subfamily A Member 2 (CYP1A2) small molecule antagonists: luciferase reporter qHTS assay (AID 1671199). Also: nearly all actives have a fitted effect of over 50% in size. Also: potency is read from the fitted curve at half-maximal effect. In short, it runs like this:
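Inhibition of CYP1A2 conversion of proluciferin to luciferin, detected by luminescence. Reaction run 1 h at room temperature with NADPH regeneration after brief compound preincubation.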

Test [12] concerns the target Voltage-gated inwardly rectifying potassium channel KCNH2 (Homo sapiens) (UniProt Q12809). Put plainly: Human Ether-a-go-go-Related Gene (hERG) channel small molecule antagonists: fluorescence cell-based qHTS assay (AID 1671200).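 Also: hERG-expressing U2OS cells given a thallium stimulus after FluxOR II dye loading; series mostly up to about 77 µM; nearly all actives have a fitted effect of over 50% in size.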 In short, it runs like this:
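First, 1000 cells per well are seeded and cultured overnight at 37 C. Next, FluxOR II dye is loaded for 1 h at room temperature, protected from light. After 10 more minutes, stimulus is added and fluorescence is read.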
In general terms: The hERG channel carries a current that helps repolarise heart muscle cells.

Test [13] has as its target Cytochrome P450 3A4 (Homo sapiens) (UniProt P08684). Put plainly: Cytochrome P450 Family 3 Subfamily A Member 4 (CYP3A4) small molecule antagonists: luciferase reporter qHTS assay (AID 1671201). Also: nearly all actives have a fitted effect of over 50% in size. Also: potency is read from the fitted curve at half-maximal effect. In a few lines: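 Enzyme and proluciferin substrate are mixed with test chemicals for 10 min, then NADPH regeneration system drives turnover for 1 h at room temperature. A detection reagent halts the reaction; luminescence after 20 min gives relative activity.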

A short description of test [14]: Caspase-3/7 induction in CHO-K1 cells by small molecules, qHTS cell viability counter screen (AID 1346979). Also: nearly all actives have a fitted effect of over 35% in size. In short, it runs like this:
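Seeding: 1,500 CHO-K1 cells/well. Rest: 5hr, 37C. Treatment: compounds in DMSO, 16hr. Read: CellTiter-Fluor, 1hr, fluorescence.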

Test [15] addresses Cytochrome P450 2D6 (Homo sapiens) (UniProt P10635). Put plainly: Cytochrome P450 Family 2 Subfamily D Member 6 (CYP2D6) small molecule antagonists: luciferase reporter qHTS assay (AID 1671196). Also: nearly all actives have a fitted effect of over 50% in size. Also: potency is read from the fitted curve at half-maximal effect. In short, it runs like this: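 P450-Glo format: CYP2D6 converts a proluciferin substrate to luciferin in an NADPH-driven reaction lasting 1 h at room temperature. Light output, proportional to CYP2D6 activity, reflects interference by test chemicals.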

The target in test [16] is Cytochrome P450 2C19 (Homo sapiens) (UniProt P33261). Put plainly: Cytochrome P450 Family 2 Subfamily C Member 19 (CYP2C19) small molecule antagonists: luciferase reporter qHTS assay (AID 1671197). Also: nearly all actives have a fitted effect of over 65% in size. Also: potency is read from the fitted curve at half-maximal effect. In short, it runs like this: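 Relative luminescence units recorded 20 min after the detection reagent stopped a 1 h, 37C CYP2C19 reaction on proluciferin substrate, which was started by NADPH regeneration following 10 min room-temperature compound preincubation; ketoconazole positive control.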

The target in test [17] is Nuclear receptor subfamily 1 group I member 2 (Rattus norvegicus) (UniProt Q9R1A7). Put plainly: Rat pregnane X receptor (rPXR) activation by small molecules, qHTS assay (AID 1346983). Also: nearly all actives have a fitted effect of over 20% in size. Conditions: rPXR luciferase reporter cells, One-Glo luminescence, 24 h; hits give high values. In a few lines:
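Cell-based rPXR activation assay: rPXR cells, 2,000 per well, rested 5hr at 37 C, then exposed to compounds in DMSO for 24 hr at 37 C. Luciferase activity read by One-Glo luminescence after 30 min at room temperature.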

Test [18] addresses Nuclear receptor subfamily 1 group I member 2 (Homo sapiens) (UniProt O75469). Put plainly: CYP3A4 induction through human pregnane X receptor (PXR) by small molecules, qHTS assay (AID 1346984). Also: nearly all actives have a fitted effect of over 40% in size. In a few lines:
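Steps: seed DPX-2 cells, 5 hr at 37C; pin-transfer compounds; 24 hr at 37C; add Luciferin-IPA (3uM final), 3 hr at 37C; add One-Glo, 30 min RT; read luminescence.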

The target is the same in test [19]. Put plainly: Human pregnane X receptor (PXR) activation by small molecules, qHTS assay (AID 1346985). Also: nearly all actives have a fitted effect of over 40% in size. In a few lines: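 DPX-2 cells (HepG2 co-transfected with a PXR response element and a CYP3A4-promoter luciferase construct) were seeded at 2,000 per well, rested 5 hr at 37C, then exposed to DMSO-dissolved compounds for 24 hr. Activation was read as luciferase luminescence.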

Values without a mark were called inactive. Inconclusive results are not listed. Calls of active or inactive are those of the source. Unless noted, calls follow the shape of the dose curve; as a rule, active = well fitted curve in the direction sought with a large enough effect in the repeat runs; inconclusive = weak or mixed curves; inactive = no such curve, though single readings can be large; an effect the other way counts as inactive or inconclusive.
% is scaled to controls: 0 for no effect and ±100 for the full control effect.

Chain of Cytochrome P450 2C9 (Homo sapiens) (P11712 whole entry, looked up): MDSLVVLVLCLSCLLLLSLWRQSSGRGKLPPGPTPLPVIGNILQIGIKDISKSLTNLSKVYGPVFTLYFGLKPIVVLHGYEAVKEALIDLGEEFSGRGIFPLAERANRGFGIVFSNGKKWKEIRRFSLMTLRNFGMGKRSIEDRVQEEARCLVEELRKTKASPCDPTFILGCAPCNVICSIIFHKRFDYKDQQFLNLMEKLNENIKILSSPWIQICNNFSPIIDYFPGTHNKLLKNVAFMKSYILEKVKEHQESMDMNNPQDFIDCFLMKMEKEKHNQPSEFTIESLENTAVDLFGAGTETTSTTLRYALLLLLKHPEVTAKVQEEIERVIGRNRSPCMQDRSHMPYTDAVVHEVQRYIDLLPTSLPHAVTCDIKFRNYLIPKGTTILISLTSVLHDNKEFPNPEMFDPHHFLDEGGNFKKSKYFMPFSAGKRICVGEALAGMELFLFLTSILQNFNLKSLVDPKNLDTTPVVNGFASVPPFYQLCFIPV
Chain of Voltage-gated inwardly rectifying potassium channel KCNH2 (Homo sapiens) (Q12809 whole entry, looked up): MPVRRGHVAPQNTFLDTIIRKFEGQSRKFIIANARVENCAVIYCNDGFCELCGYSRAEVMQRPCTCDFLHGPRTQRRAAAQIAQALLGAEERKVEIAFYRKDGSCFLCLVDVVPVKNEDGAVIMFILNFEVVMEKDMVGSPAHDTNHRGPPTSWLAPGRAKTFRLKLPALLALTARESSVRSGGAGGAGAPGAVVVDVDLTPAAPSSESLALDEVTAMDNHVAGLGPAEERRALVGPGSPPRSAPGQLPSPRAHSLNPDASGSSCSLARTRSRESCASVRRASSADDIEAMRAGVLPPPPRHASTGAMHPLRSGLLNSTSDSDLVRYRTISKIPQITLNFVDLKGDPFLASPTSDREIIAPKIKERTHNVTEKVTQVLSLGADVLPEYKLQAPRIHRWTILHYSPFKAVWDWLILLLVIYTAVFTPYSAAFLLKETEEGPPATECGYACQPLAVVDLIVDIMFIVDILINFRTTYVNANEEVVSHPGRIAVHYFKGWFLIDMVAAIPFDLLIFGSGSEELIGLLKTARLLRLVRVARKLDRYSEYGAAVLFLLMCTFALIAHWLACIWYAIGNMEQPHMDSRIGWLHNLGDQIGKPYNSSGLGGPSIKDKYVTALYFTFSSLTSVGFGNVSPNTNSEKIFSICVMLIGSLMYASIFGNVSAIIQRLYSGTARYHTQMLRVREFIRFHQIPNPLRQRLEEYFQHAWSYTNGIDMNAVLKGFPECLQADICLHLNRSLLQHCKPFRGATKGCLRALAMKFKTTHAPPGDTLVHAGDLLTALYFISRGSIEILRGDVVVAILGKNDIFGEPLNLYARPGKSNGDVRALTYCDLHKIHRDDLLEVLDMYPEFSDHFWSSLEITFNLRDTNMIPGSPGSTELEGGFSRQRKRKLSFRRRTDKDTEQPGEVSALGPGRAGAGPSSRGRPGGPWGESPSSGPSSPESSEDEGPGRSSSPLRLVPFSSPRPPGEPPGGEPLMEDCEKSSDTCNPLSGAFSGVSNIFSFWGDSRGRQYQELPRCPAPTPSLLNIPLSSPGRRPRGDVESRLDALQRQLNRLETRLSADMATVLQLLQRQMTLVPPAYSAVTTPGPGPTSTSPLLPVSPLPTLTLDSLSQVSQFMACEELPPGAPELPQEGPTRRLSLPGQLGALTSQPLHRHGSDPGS
Chain of Thyrotropin-releasing hormone receptor (Homo sapiens) (P34981 whole entry, looked up): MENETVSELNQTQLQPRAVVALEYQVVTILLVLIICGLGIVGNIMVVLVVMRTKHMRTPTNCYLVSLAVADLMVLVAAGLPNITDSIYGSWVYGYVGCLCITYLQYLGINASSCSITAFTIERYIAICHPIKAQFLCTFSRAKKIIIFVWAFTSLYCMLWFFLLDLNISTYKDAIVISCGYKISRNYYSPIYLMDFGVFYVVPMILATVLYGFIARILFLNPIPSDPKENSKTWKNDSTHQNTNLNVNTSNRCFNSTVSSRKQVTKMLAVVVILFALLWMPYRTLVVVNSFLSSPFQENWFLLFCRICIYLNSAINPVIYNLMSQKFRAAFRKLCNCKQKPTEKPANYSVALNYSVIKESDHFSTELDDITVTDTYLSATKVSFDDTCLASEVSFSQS
Chain of Cytochrome P450 3A4 (Homo sapiens) (P08684 whole entry, looked up): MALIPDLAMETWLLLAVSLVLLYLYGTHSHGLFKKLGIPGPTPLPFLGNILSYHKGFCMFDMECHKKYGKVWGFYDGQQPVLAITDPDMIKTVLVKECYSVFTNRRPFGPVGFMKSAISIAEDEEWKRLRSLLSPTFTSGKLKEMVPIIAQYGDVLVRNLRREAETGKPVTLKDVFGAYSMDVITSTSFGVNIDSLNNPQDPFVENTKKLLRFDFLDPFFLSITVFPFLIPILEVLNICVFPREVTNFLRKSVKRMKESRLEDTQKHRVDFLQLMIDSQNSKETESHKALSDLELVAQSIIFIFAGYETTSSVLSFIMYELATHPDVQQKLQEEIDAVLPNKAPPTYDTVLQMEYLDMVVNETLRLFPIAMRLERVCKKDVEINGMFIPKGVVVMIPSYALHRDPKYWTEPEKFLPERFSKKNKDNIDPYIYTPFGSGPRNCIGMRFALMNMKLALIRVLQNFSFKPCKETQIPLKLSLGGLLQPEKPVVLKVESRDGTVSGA
Chain of Cytochrome P450 2C19 (Homo sapiens) (P33261 whole entry, looked up): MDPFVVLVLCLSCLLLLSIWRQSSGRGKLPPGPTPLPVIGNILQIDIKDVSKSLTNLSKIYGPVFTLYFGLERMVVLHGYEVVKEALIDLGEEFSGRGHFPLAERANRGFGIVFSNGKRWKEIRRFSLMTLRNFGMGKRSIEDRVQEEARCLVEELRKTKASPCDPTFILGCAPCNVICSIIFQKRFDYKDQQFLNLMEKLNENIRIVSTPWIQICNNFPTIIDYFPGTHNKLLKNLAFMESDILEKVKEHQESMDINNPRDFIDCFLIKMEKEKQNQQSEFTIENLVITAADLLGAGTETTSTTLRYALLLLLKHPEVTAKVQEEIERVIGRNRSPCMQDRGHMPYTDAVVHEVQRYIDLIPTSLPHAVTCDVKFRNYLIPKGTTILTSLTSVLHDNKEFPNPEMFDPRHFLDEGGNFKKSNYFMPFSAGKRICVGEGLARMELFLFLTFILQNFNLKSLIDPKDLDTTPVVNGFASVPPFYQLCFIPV
Chain of Cytochrome P450 1A2 (Homo sapiens) (P05177 whole entry, looked up): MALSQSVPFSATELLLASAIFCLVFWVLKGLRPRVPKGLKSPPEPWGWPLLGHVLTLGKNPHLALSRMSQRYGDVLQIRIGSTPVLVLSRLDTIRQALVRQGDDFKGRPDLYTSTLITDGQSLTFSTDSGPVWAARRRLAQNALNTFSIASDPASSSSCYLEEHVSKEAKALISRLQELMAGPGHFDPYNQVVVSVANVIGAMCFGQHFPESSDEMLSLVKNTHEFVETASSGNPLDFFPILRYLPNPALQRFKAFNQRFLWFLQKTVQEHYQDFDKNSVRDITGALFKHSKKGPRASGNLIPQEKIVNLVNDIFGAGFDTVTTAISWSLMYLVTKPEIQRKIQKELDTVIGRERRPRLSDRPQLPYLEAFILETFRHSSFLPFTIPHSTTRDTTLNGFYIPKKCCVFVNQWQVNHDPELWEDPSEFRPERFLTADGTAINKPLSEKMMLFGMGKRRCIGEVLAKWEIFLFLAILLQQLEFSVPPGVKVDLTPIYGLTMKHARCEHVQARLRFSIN
Chain of Cytochrome P450 2D6 (Homo sapiens) (P10635 whole entry, looked up): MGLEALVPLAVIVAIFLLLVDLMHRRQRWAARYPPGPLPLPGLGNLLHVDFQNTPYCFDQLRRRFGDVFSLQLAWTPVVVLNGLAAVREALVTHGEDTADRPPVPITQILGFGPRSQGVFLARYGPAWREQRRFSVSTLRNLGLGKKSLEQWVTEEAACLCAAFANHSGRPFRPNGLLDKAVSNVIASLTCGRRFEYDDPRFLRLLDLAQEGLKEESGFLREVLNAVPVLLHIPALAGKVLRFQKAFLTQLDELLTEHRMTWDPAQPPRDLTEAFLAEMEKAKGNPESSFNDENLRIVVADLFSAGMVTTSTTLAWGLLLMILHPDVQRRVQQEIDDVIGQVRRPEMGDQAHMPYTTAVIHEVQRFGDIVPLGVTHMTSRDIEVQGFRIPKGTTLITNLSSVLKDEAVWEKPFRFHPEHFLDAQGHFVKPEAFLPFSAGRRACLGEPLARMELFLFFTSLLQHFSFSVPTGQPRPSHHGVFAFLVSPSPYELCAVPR
Chain of Nuclear receptor subfamily 1 group I member 2 (Homo sapiens) (O75469 whole entry, looked up): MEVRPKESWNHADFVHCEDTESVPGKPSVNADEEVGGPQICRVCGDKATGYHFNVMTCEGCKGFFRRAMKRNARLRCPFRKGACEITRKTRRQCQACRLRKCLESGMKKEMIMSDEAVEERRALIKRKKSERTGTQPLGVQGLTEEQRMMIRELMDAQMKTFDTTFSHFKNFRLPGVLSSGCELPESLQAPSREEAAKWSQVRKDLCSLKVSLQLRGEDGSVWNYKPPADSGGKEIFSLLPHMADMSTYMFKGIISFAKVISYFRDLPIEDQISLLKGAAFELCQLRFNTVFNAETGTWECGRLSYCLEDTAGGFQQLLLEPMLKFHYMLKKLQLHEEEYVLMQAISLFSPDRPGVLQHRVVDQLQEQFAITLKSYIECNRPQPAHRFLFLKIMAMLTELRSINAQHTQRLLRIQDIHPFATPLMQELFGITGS
Chain of Nuclear receptor subfamily 1 group I member 2 (Rattus norvegicus) (Q9R1A7 whole entry, looked up): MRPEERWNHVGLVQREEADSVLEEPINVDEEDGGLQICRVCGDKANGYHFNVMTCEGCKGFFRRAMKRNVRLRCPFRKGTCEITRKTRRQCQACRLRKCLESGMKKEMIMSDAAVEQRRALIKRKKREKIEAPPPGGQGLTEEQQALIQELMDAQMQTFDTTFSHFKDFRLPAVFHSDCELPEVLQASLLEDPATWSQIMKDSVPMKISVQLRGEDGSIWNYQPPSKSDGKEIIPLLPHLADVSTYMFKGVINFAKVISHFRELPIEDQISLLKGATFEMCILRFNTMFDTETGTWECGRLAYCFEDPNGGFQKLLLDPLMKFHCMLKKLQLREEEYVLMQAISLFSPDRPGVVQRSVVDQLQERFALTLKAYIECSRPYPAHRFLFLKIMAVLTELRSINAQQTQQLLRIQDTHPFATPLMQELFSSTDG

Take `CCCC(=O)OCCC(C)CCC=C(C)C` (centres undefined): the outcome in test [1], in test [2], in test [3], in test [4], in test [5] and in test [6] was inactive. Also, the call in test [7] and in [8] was inactive. Also, the Potency result in test [9] and in test [12] was “inactive” each time. Moreover, the Potency is 20 µM (active) in test [10], 39.9 µM (active) in test [11] and 4.48 µM (active) in [13].
For the molecule `CCCCCCCCCCCCCBr`, the outcome in test [1], in test [2], in [3], in test [4], in [6] and in test [8] was inactive. Moreover, the Potency result in [14], in [9], in test [15], in test [10], in test [12] and in [13] was “inactive” throughout. Besides, the Potency in test [16] was 70.8 µM (active); in test [11] it was 22.4 µM (active).
For the molecule `C/C(CC(C)C)=N\O`, the molecule was classed as inactive in [1], in test [2], in [3], in [4], in test [6] and in test [7]. Further, in test [8], the molecule was called inactive. For the same molecule, the Potency entry in test [14], in [9], in test [16], in [10], in [11] and in test [12] was “inactive” each time. Moreover, the Potency result in [13] was “inactive”.
Take `CC(S)C(C)S` (centres undefined): the molecule was called inactive in [1], in test [2], in test [3], in [4], in test [6] and in test [7]. Besides, the molecule was classed as inactive in test [8]. In addition, the Potency entry in test [9], in test [15], in test [16], in [10], in [12] and in [13] was “inactive” in each case.
For the molecule `Fc1ccccc1`, the outcome in test [1], in [2], in test [3], in test [4], in test [6] and in test [7] was inactive. Moreover, the outcome in test [8] was inactive. Moreover, the Potency result in test [14], in test [9], in test [10], in [11], in [12] and in test [13] was “inactive” throughout.
Turning to `O=C(NCN1CCOCC1)c1cnccn1`, the result in [1], in [2], in [3], in [4], in [6] and in [7] was inactive. Besides, the molecule was classed as inactive in [8]. Besides, the Potency entry in test [14], in test [9], in test [18], in test [19], in test [15] and in [16] was “inactive” in each case. Besides, the Potency entry in [10], in test [11], in [12] and in test [13] was “inactive” in each case. Besides, the max activation in test [17] is -1.75%.
For `COc1ccc2c(c1)c1c3n2CCN(C)C3=NCC1`, the result in [1], in [2], in [3], in test [4], in [5] and in test [6] was inactive. For the same molecule, in [8], the molecule was called inactive. Moreover, the Potency entry in test [9], in [18], in test [19], in [16], in test [10] and in test [12] was “inactive” each time. Moreover, the Potency result in test [13] was “inactive”. For the same molecule, the max activation in [17] is 5.26%. Besides, in test [15], the Potency is 15.5 µM (active).
Consider `CCCCCC(C)O` (centres undefined), for which the call in test [1], in test [2], in test [3], in [5], in test [6] and in test [7] was inactive. The call in test [8] was inactive. The Potency entry in test [14], in test [9], in test [15], in test [16], in test [10] and in test [11] was “inactive” each time. In addition, the Potency entry in test [13] is “inactive”.
Take `C/C(=C1\CCOC(=O)S1)N(C=O)Cc1cnc(C)nc1N`: the call in test [1], in test [2], in test [3], in test [4], in test [6] and in test [7] was inactive. The call in [8] was inactive. Further, the Potency result in test [14], in test [9], in test [10], in [11] and in test [12] was “inactive” throughout. Besides, the Potency in test [15] was 13.8 µM (active); in test [13], 15.5 µM (active).
